Measured values reported in PubChem BioAssay (NCI).
Compounds without any hit were thinned out: in the full panel of roughly 79,000, 15% have a hit. Unmarked numbers belong to inactive results. The source made the active and inactive calls. No stated cut-off is given here; in the data, active means growth inhibition above about 70%; inactive means the rest.

Columns and labels:
[1] = NCI Yeast Anticancer Drug Screen. Data for the rad50 strain (AID 155);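 further: 0% = growth of vehicle-only cultures of the same strain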; conditions: S. cerevisiae rad50 strain growth inhibition, active compounds read high
In short: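 DNA repair mutant yeast, compound exposure, growth read-out; inhibition is taken relative to vehicle.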

[2] = NCI Yeast Anticancer Drug Screen. Data for the mec2-1 strain (AID 157); conditions: S. cerevisiae mec2-1 strain, active compounds read high
In short: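 mec2-1 yeast strain, carrying an alteration in DNA damage repair or cell cycle control, was exposed to compounds; growth inhibition was measured relative to vehicle-treated controls.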

[3] = NCI Yeast Anticancer Drug Screen. Data for the sgs1 mgt1 strain (AID 161);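 further: 0% = growth of cultures given vehicle only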; conditions: S. cerevisiae sgs1 mgt1 strain, active compounds read high
In short: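 This yeast growth screen uses a strain with defined DNA-repair lesions; compound-treated growth is compared with vehicle-treated growth.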

[4] = NCI Yeast Anticancer Drug Screen. Data for the cln2 rad14 strain (AID 165);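 further: 0% = growth equal to vehicle treated cultures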; conditions: S. cerevisiae cln2 rad14 strain, active compounds read high
In short: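 Yeast carrying cln2 and rad14 alterations (cell cycle control and DNA damage repair) were exposed to compounds. Growth inhibition was measured against vehicle-treated controls.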

[5] = NCI Yeast Anticancer Drug Screen. Data for the bub3 strain (AID 167); conditions: S. cerevisiae bub3 mutant strain, active compounds read high
In short: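 In this screen, a yeast mutant lacking normal mitotic checkpoint function is challenged with compound. Relative growth versus vehicle gives the inhibition value.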

[6] = NCI Yeast Anticancer Drug Screen. Data for the mlh1 rad18 strain (AID 175); conditions: S. cerevisiae mlh1 rad18 strain growth inhibition, active compounds read high
In short: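 Growth inhibition of the yeast strain was measured after compound exposure and expressed relative to vehicle-treated controls. The strain carries defined defects in DNA damage repair.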

[7] = at 5.0 µM (retest, dose inferred, filed as 0.5)
[8] = at 50.0 µM (retest, dose inferred, filed as 5.0)

| SMILES | growth inhibition [1, 7] [%] | growth inhibition [1, 8] | growth inhibition ([1]; at 50.0 µM) | growth inhibition [2, 7] [%] | growth inhibition [2, 8] | growth inhibition ([2]; at 50.0 µM) | growth inhibition [3, 7] [%] | growth inhibition [3, 8] | growth inhibition ([3]; at 50.0 µM) | growth inhibition [4, 7] [%] | growth inhibition [4, 8] | growth inhibition ([4]; at 50.0 µM) | growth inhibition [5, 7] [%] | growth inhibition [5, 8] | growth inhibition ([5]; at 50.0 µM) | growth inhibition [6, 7] [%] | growth inhibition [6, 8] | growth inhibition ([6]; at 50.0 µM) |
| --- | --- | --- | --- | --- | --- | --- | --- | --- | --- | --- | --- | --- | --- | --- | --- | --- | --- | --- |
| CC1OC(Oc2c(-c3ccc(O)c(O)c3O)oc3cc(O)ccc3c2=O)C(O)C(O)C1O (stereo not given) | -4 | -2% | 14.4% | -10 | -5% | 9.6% | -5 | 8% | 17.6% | 3 | -6% | 2.9% | -3 | -3% | -12.7% | -5 | -8% | 27.8% |
| Cc1ccc(NC(=O)CCCC(=O)C(C#N)c2ccccc2C)cc1C (stereo not given) | -5 | 7% | -17.3% | -2 | 3% | 11.4% | -5 | -19% | 10.6% | -8 | -5% | -19.1% | -1 | 2% | 5.75% | 1 | -4% | 12.1% |
| O=C1/C(=C/c2ccccc2)CNC/C1=C\c1ccccc1 | -11 | 98% (active) | 98.7% (active) | 26 | 97% (active) | 99.3% (active) | -7 | 96% (active) | 95.2% (active) | 10 | 98% (active) | 92.5% (active) | 6 | 98% (active) | 94.2% (active) | -4 | 98% (active) | 99.2% (active) |
| OCC(c1ccccc1)c1ccccc1 | 24 | 42% | 77.8% (active) | 2 | 6% | 54.5% | 41 | 34% | 76.5% (active) | 2 | 9% | -14.2% | 39 | 43% | 18% | 11 | 22% | 80.2% (active) |
| COc1ccc(CNc2nc3cc(C(F)(F)F)ccc3nc2C)cc1OC | -9 | 22% | 87.8% (active) | -34 | 39% | 91.3% (active) | 6 | 38% | 91.4% (active) | 11 | 74% (active) | 92.7% (active) | -30 | 18% | 89.7% (active) | -19 | 18% | 89.2% (active) |
